# From PubChem BioAssay AID1851 (National Center for Advancing Translational Sciences (NCATS), 2009)
# The campaign covered roughly 16,000 compounds. About 5,800 (36%) were called active. About 23% were inconclusive and are not listed. The list shows a part of the results. Values without a mark were called inactive. Calls come from the whole dose curve; as a rule, active = well fitted curve in the direction sought with a large enough effect; inconclusive = small, poorly fitted or top-dose-only effect, or effect the other way; inactive = no such curve, though single readings can be large or run the other way.
# Target: Cytochrome P450 2C19 (Homo sapiens) (UniProt P33261)
# Assay: Cytochrome panel assay with activity outcomes
# Conditions: recombinant CYP, pro-luciferin dealkylation, luminescence, p450-cyp2c19; series mostly up to 57.1 µM
# % is set by controls: 0 for no effect and ±100 for the full control effect.
# Sequence of Cytochrome P450 2C19 (Homo sapiens) (P33261 whole entry, looked up): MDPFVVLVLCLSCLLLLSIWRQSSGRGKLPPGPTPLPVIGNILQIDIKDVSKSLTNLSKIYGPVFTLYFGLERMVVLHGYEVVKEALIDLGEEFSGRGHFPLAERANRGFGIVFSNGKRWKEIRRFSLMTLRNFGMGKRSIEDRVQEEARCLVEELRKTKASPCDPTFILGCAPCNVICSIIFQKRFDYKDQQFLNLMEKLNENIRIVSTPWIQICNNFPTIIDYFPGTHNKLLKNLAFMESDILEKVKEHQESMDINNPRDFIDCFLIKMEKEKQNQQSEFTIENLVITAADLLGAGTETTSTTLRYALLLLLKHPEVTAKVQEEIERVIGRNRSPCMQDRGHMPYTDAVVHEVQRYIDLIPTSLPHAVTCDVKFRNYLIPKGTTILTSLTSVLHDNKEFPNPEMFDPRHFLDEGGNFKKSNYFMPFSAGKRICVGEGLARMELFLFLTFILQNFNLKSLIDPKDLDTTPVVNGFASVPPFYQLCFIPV
SMILES,"activity, negative = inhibition",AC50
COc1ccc(C2CC(=O)c3cnc(Nc4cc(C)cc(C)c4)nc3C2)cc1 (stereo not given),,11.2 µM (active)
CC[C@H](NC(C)C)[C@H](O)c1ccc(O)c(O)c1,,inactive
COc1cccc([C@H](O)Cn2cc(-c3ccc(CON=C(C)C)cc3)nn2)c1,6.04% [at 11.4 µM],
COc1ccc(NC(=O)N2CC3(CCN(S(=O)(=O)c4ccccc4)CC3)C2)cc1,,inactive
O=C(NNc1nc2ccccc2s1)C1CC1,,15.8 µM (active)
CC(C)(C)c1ccc(O)c(CN(Cc2c(O)ccc3ccccc23)C2CCCCC2)c1,,2 µM (active)
N#Cc1cccc(NC(=O)N2CC[C@@]3(CCCN(C(=O)c4ccco4)C3)C2)c1,,inactive
C[C@@H](C(=O)Nc1ccc2ccccc2c1)[C@H]1C[C@]1(C)[C@H](NC(=O)Oc1ccc(F)cc1)c1ccccc1,,inactive
CCCCSCc1nc2nc(Cl)c(Cl)nc2[nH]1,,2 µM (active)
COc1ccc(C(=O)NC(=S)NCc2ccccc2)cc1,,5.01 µM (active)
COc1ccccc1-c1cncnc1Nc1ccc(F)cc1,,5.01 µM (active)
CC1(C)Cc2c(C#N)c(SCc3ccccc3)nc(N3CCOCC3)c2CO1,,8.91 µM (active)
CN(C)c1ccc(-c2nc(-n3ccnc3)c3ccccc3n2)cc1,,2.51 µM (active)
NC(=S)c1ccc[n+]([C@@H]2O[C@@H](COP(=O)([O-])OP(=O)(O)OC[C@@H]3O[C@@H](n4cnc5c(N)ncnc54)[C@@H](OP(=O)(O)O)[C@H]3O)[C@@H](O)[C@H]2O)c1,,inactive
CCc1nc(SCC(=O)c2ccc(Cl)s2)c2oc3ccccc3c2n1,,0.562 µM (active)
CCn1c(C)cc(/C=C2\SC(=O)N(CC(=O)Nc3ccc(C)c(C)c3)C2=O)c1C,,1.12 µM (active)
CCOc1cc(NC(=O)C2CCCCC2)c(OCC)cc1NC(=O)c1ccco1,,7.94 µM (active)
CN=C(NC#N)NCCSC[C@H]1N=CN=C1C,,inactive
CC(C)CC1CC(=O)OC1(C)C(=O)CSc1nc2ccccc2s1 (stereo not given),,7.94 µM (active)
CC1CC(C)CN(C(=O)CSc2nnc(CSc3ncccn3)n2C)C1 (stereo not given),,14.1 µM (active)
C[C@H](O/N=C1/[C@H]2O[C@@H]2[C@@H](O)[C@H]2[C@H]1CCn1c(=O)n(-c3ccccc3)c(=O)n12)c1cn([C@H]2COC[C@H]2O)nn1,42.5% [at 11.4 µM],
Cc1cc(C(=O)N[C@@H](c2ccccc2)[C@]2(C)C[C@H]2[C@@H](C)C(=O)Nc2ccc3ccccc3c2)n(C)n1,,10 µM (active)
O=C(C[C@@H]1C=Cc2ccccc2N1C(=O)c1ccccc1)c1ccccc1,,0.501 µM (active)
O=C1C(O)=C(O)C(=O)C(O)=C1O,,inactive
Cc1ccc(S(=O)(=O)N[C@H]2COC(=O)[C@@H](C)COC(=O)[C@H](C)NC(=O)C/C=C\[C@H]2C)cc1,9.82% [at 11.4 µM],

SMILES,"activity, negative = inhibition",AC50
C/C(CC(=O)NCc1ccco1)=N\NC(=O)Cc1ccccc1,,inactive
C=CCNC(=O)/C(=C\C=C\c1ccccc1)NC(=O)c1ccc(OCCCC)cc1,,14.1 µM (active)
C[C@@](N)(Cc1ccc(O)cc1)C(=O)O,,inactive
CN1CCC(N(C)C(=O)CCc2nc3ccccc3c(=O)[nH]2)CC1,,inactive
N=C(N)SCCSC(=N)N,2.37% [at 11.4 µM],
c1ccc(-c2nnc(SCCC3OCCCO3)o2)cc1,,5.01 µM (active)
CC1CCCCN1c1cc(C#N)c(C#N)cc1[N+](=O)[O-] (stereo not given),,4.47 µM (active)
O=C(O)COc1ccc(OCCNC[C@@H](O)COc2ccccc2)cc1,,inactive
CC(C)(C)C(=O)OCOC(=O)[C@@H]1N2C(=O)[C@@H](NC(=O)[C@H](N)c3ccccc3)[C@H]2SC1(C)C,,inactive
COCC(=O)N/N=C/c1ccc(Sc2nc3ccccc3s2)o1,,14.1 µM (active)
COc1ccc([C@@H]2CC(=O)c3c(O)cc(O)cc3O2)cc1O,,5.01 µM (active)
CC(=O)N1CCC[C@@]2(CCN(Cc3ccccc3)C2)C1,,inactive
O=C(N/N=C/c1cccc([N+](=O)[O-])c1)c1cc2c(ccc3ccccc32)o1,,inactive
FC(F)(F)c1cc(CN2CC3(CCNCC3)C2)cc(C(F)(F)F)c1,,inactive
CCOc1ccc(-c2nnc3n2N=C(c2ccc(OC)cc2)CS3)cc1,,4.47 µM (active)
CC(C)C12CC[C@@]3(CC[C@H]4[C@@](C)(CCC[C@]4(C)C(=O)O)[C@@H]3C1)[C@@H](CN)C2,8.51% [at 11.4 µM],
CCC1(C)CC(CCNS(=O)(=O)c2ccc(C)cc2)(c2ccc(C)cc2)CCO1 (stereo not given),,3.98 µM (active)
O=C(NCc1ccco1)c1ccc2c(=O)n(-c3ccccc3)c(=S)[nH]c2c1,,inactive
CCOC(=O)c1c(C)n(C)c2ccc(OC(=O)c3ccco3)cc12,,5.01 µM (active)
c1ccc(-c2nnn(CCN3CCCCC3)n2)cc1,,1.26 µM (active)
CCNS(=O)(=O)c1ccc(NC(=O)c2cc(C(F)(F)F)nn2C)cc1,,inactive
CCn1c(COc2ccccc2)nnc1SCC(=O)Nc1cc(OC)ccc1OC,,2.82 µM (active)
Cc1c(CCO)c(=O)n(C)n1C(=O)c1ccc(F)cc1,,17.8 µM (active)
CC(C)N(CC(=O)O)CC(=O)O,-17.1% [at 11.4 µM],
Cc1cc(C)n(CCCNCC(O)c2ccccc2)n1 (stereo not given),,inactive

SMILES,"activity, negative = inhibition",AC50
O=C(O)/C(=C\c1ccncc1)c1cccc2ccccc12,,2.51 µM (active)
CCOc1ccc(-n2cc(C(=O)NCc3ccco3)c3cc(OC)c(OC)cc3c2=O)cc1,,inactive
c1cc(CNCCCN2CCOCC2)ccn1,,7.94 µM (active)
Nc1c2c(nc3ccccc13)CCC[C@H]2O,,inactive
O=C(CSCc1ccc(Cl)cc1)Nc1nccs1,,2.51 µM (active)
Nc1cc(C(=O)O)[nH]c(=O)n1,35.4% [at 11.4 µM],
CN(C)CC[C@H](c1ccc(Br)cc1)c1ccccn1,,inactive
CCn1c(=O)cc(SCC(=O)N2CCN(C(=O)c3ccco3)CC2)c2ccccc21,,inactive
CC1=C/C(=C(/c2ccc(O)c(C)c2)c2ccccc2C(=O)O)C=CC1=O,,0.00316 µM (active)
c1ccc(Nc2ncncc2-c2ccc3c(c2)OCO3)cc1,,0.251 µM (active)
CO[C@@H]1/C=C\CC(=O)N[C@@H](C)C(=O)OC[C@@H](OC)[C@H](C)CCCC(=O)OC[C@H]1C,-3.19% [at 11.4 µM],
Cc1ccc(-n2nc3c(c2NC(=O)c2cccs2)CSC3)cc1,,7.94 µM (active)
COc1ccc(CCNC(=O)C2CCN(S(=O)(=O)N3CC(C)CC(C)C3)CC2)cc1OC (stereo not given),,14.1 µM (active)
CC(=O)OC[C@H]1O[C@@H](O/N=C(\C)CCN2CCCCc3nc(C)c(C)cc32)[C@H](OC(C)=O)[C@@H](OC(C)=O)[C@H]1OC(C)=O,-0.342% [at 11.4 µM],
CN(C)CCNC(=O)Cn1nc(-c2ccc(Cl)cc2)ccc1=O,,inactive
NC(=O)/C(=C\c1ccncc1)c1cccc2ccccc12,,2.51 µM (active)
COC(=O)C/C=C\[C@H](C)[C@H](CO)NS(=O)(=O)c1ccc(C)cc1,44.8% [at 11.4 µM],
CCc1ccccc1NC(=O)C1C(c2ccccc2)C1(Cl)Cl (stereo not given),,1.78 µM (active)
COCC(C)n1c(C)cc(C(=O)CSc2nnc(Nc3ccccc3F)s2)c1C (stereo not given),,2 µM (active)
CCC(=O)N(C)/C=C1\Sc2ccccc2C1=O,,20 µM (active)
Cc1ccc2c(c1)nnn2C1CCN(CC(=O)N2c3ccccc3CC2C)CC1 (stereo not given),,10 µM (active)
CCOC(=O)c1cc(C(=O)OCC)cc(-n2cc(O)c(C(=O)OCC)n2)c1,,14.1 µM (active)
CCn1c(=N)c(S(=O)(=O)c2ccc(F)cc2)cc2c(=O)n3ccccc3nc21,,8.91 µM (active)
CC(C)NC[C@@H](O)COc1ccc(COCCOC(C)C)cc1,,inactive
CCCC[C@@H]1C[C@H]1C(NC(=O)Cc1ccccc1)c1ccc(Cl)cc1 (stereo not given in full),,0.0501 µM (active)

SMILES,"activity, negative = inhibition",AC50
Cc1cc(C)c(NC(=O)C2CCCN2C)c(C)c1 (stereo not given),,inactive
Cc1ccc(C2CC2C(=O)NN)cc1 (stereo not given),,3.55 µM (active)
COc1ccccc1NC(=O)Nc1nc(-c2cccnc2)nc2ccccc12,,inactive
Cc1ccc(S(=O)(=O)ON=C2CCN(S(=O)(=O)c3ccccc3)CC2)cc1,,inactive
COc1ccccc1-n1c(SCC(=O)N2CCCC2)nc2cccnc21,,inactive
CCOC(=O)Cc1cc(=O)n2[nH]c(C)c(C#N)c2n1,,inactive
CC(C)(Oc1ccc([C@@H]2CC2(Cl)Cl)cc1)C(=O)O,,inactive
CC(C)NC[C@H](O)c1ccc2ccccc2c1,,inactive
S=C(S)NCCN1CCNCC1,-11.3% [at 11.4 µM],
OC[C@@H]1O[C@@H](n2cnc3c(NC4CCCC4)ncnc32)[C@H](O)[C@H]1O,,inactive
CCn1cc(C(=O)N/N=C(/C)c2ccc(F)cc2)c(=O)c2cc(F)c(N3CCCC3)cc21,,4.47 µM (active)
Cc1cccc2cc(=O)[nH]c(C)c12,,inactive
Cc1ccc(S(=O)(=O)N2CCN(C(=O)c3ccccc3)C2C(C)C)cc1 (stereo not given),,7.08 µM (active)
CN(C)c1ccc(/C=C2\SC(=S)N(Nc3ncc(C(F)(F)F)cc3Cl)C2=O)cc1,,20 µM (active)
CC(C)(C)NC[C@H](O)COc1cccc2c1CCC(=O)N2,,inactive
Fc1ccc2nc(Nc3nc4c(s3)CCCC4)sc2c1,,17.8 µM (active)
O=C1OCCC1Sc1nnnn1-c1ccccc1 (stereo not given),,22.4 µM (active)
Nc1ccc(C(=O)C[C@H](N)C(=O)O)cc1O,-13.9% [at 11.4 µM],
Cc1cccc(Nc2ccncc2S(=O)(=O)NC(=O)NC(C)C)c1,-12.7% [at 25.6 µM],
O=c1c(-c2ccccc2)nc2cnc(N3CCOCC3)nc2n1-c1ccccc1,,inactive
CCOc1ccc2c(ccc(/C=C\c3cc(C)c4cccnc4c3O)[n+]2C)c1,27.7% [at 11.4 µM],
COc1ccc(-c2nnc(SCc3cccc(C)c3)n2N)cc1,,2.51 µM (active)
O=c1c(-c2cccs2)nc2cncnc2n1C1CC1,,inactive
CC(C)(C)CC(C)(C)c1ccc(O)c(C[N+](C)(C)[O-])c1,-6.26% [at 11.4 µM],
CO[C@H]1COC(=O)[C@H](C)COC(=O)C/C=C\[C@@H](C)[C@H](OC)COC(=O)C/C=C\[C@@H]1C,-42.3% [at 11.4 µM],
